# Screens: PubChem, several laboratories
# A selection: hits, their analogues and other compounds. The true share with any hit is near 0.75%.
# Mtb hypoxia rep = inhibitors of hypoxia-regulated fluorescent reporter in Mycobacterium tuberculosis. M. tuberculosis hypoxia-regulated fluorescent reporter, fluorescence. fluorescence inhibition, % (test concentration not listed). hit rate 0.1% among 300,000. AID 1159583; in the data active = fluorescence inhibition mostly above about 23%, no sharp cut-off; inactive = mostly below about 17%
# TcdB GH inh = blocks C. difficile toxin B glycohydrolase activity. P18177. TcdB glycohydrolase enzymatic assay, plate reader. inhibition, % at 9.99 µM. hit rate 0.24% among 350,000; in the data active = inhibition above about 10%
# ugtP null kill = compounds lethal to S. aureus RN4220 ugtP deletion mutant | hit rate 0.54% among 330,000 | growth inhibition, % (concentration not given with the values) | OD600 growth, 16 h; in the data active = growth inhibition above about 68%
# BioA inh-1 = blocks M. tuberculosis BioA enzyme activity; purified M. tuberculosis BioA enzyme, plate reader; inhibition, % at 9.99 µM; hit rate 0.096% among 360,000; in the data active = inhibition above about 40%
# RN4220 kill = kills Staphylococcus aureus RN4220 | AID 1259311 | hit rate 0.33% among 330,000 | S. aureus RN4220 growth, OD600, 16 h | inhibition, % (concentration not given with the values); in the data active = inhibition above about 85%
# Y pestis TopoI = blocks Yersinia pestis topoisomerase I activity; Y. pestis Topo-I cleavage product accumulation, plate reader; activity, % at 10 µM; hit rate 0.064% among 360,000; AID 504884; in the data active = activity above about 50%, passing the limit was not always enough
# BioA inh-2 = blocks M. tuberculosis BioA aminotransferase. shares compounds with BioA inh-1. purified BioA enzyme, plate reader, dose response. max activity, %. 310 tested, under 10 active;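 note: top concentration of the dilution series was 10 µM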
# Target sequence (P9WQ81 whole entry, looked up): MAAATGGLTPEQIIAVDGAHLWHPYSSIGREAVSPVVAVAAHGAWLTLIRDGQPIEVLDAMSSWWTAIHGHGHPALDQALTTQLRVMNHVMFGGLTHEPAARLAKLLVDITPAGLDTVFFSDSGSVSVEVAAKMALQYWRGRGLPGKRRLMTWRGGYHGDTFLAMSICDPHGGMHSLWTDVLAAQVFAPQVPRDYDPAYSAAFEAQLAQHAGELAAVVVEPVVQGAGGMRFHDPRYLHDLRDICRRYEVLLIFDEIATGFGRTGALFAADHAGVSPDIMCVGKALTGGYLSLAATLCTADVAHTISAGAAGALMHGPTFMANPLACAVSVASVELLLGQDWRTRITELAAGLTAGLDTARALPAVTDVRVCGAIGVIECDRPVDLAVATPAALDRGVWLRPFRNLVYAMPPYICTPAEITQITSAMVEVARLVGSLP
# HepG2 cytotox = HepG2 viability loss; shares compounds with BioA inh-1; HepG2 cytotoxicity, plate reader; max activity, %; 310 tested, under 10 active; AID 651898
# 3T3 cytotox 5 = kills NIH3T3 cells; NIH3T3 cytotoxicity, plate reader; shares compounds with BioA inh-1; activity change, negative = cytotoxicity, % at 26 µM; AID 651900; 310 tested, under 10 active
# A number is an active result; – = inactive; ? = inconclusive; · = no result shown. Unless noted, the rule behind the calls is not given here.
SMILES,Mtb hypoxia rep,TcdB GH inh,ugtP null kill,BioA inh-1,RN4220 kill,Y pestis TopoI,BioA inh-2,HepG2 cytotox,3T3 cytotox 5
CCCCOc1ccc(CCN)cc1Cl,–,–,–,·,–,–,·,·,·
O=C(C1CC1)N1CC[C@@H]2[C@H](CO)Nc3ccc(Br)cc3[C@@H]21,·,–,·,84.5,·,·,?,–,–
O=C1NC(=Nc2ccccc2)SC1=Cc1cccs1,–,·,–,·,–,·,·,·,·
COc1cc(-c2n[nH]c(=S)n2-c2cccc(C(F)(F)F)c2)cc(OC)c1OC,–,·,–,42.6,–,–,–,–,–
O=C(Nc1cccnc1)c1ccc(N2CCOCC2)c([N+](=O)[O-])c1,–,–,–,49.2,–,–,–,–,–
O=[N+]([O-])c1ccc(N/N=C/c2c[nH]c3ccccc23)c(S(=O)(=O)Nc2ccc(Cl)cc2)c1,·,·,·,–,·,–,·,·,·
Fc1ccc(-c2ccc3c(c2)C2CC3CCN2)cc1 (centres undefined),·,–,·,66.3,·,–,–,–,–
O=C(NN=Cc1cccc(OC(=O)c2ccc([N+](=O)[O-])cc2)c1)c1cccnc1,–,·,–,·,–,·,·,·,·
O=C(NN=Cc1cccc2ccccc12)c1cccc(F)c1,·,·,–,·,–,·,·,·,·
COc1ccc(NC(=O)Nc2ccc3c(c2)C(=O)N(C(C)CO)CC(C)C(CN(C)C(=O)Nc2ccc(OC)cc2)O3)cc1 (centres undefined),–,·,–,·,–,·,·,·,·
O=C(c1ccncc1)N1CC[C@@H]2[C@@H](CO)Nc3ccc(Br)cc3[C@@H]21,·,·,·,47.6,·,·,–,–,–
COc1ccc(CC(C)=NNC(=O)c2ccc(C)cc2C)cc1,–,·,–,·,–,·,·,·,·
CCc1nn(CC(=O)N2CCN(Cc3ccc4c(c3)OCO4)CC2)c(=O)c2cc3occc3n12,–,·,–,56.9,–,–,–,–,–
Cc1cccc(-c2ccc3c(c2)C2CC3CCN2)c1 (centres undefined),·,–,·,55.6,·,–,–,–,–
O=C(O)c1cccc(NN=CC2=C(Cl)c3cc(Cl)ccc3SC2)c1,–,·,–,·,–,·,·,·,·
COc1cc(C=O)c(Br)cc1OCc1ccc(C)cc1,–,·,–,–,–,–,·,·,·
Cc1ccc(S(=O)(=O)N(C)C)cc1NC(=O)CSc1nncs1,–,–,–,51.1,–,–,–,–,–
O=C(c1cccc(F)c1)N1CC[C@@H]2[C@H](CO)Nc3ccc(-c4cccc(F)c4)cc3[C@@H]21,·,·,·,40.7,·,·,–,–,–
CCOC(=O)C1CCN(C(=O)Nc2ccc3snnc3c2)CC1,–,–,–,72.3,–,–,–,–,–
